Our source for the growth values is PubChem BioAssay (NCI).

Holding throughout (assay): NCI-60 one-dose screen, 48 h (100 = growth as untreated, 0 = no growth, -100 = all killed)
The subject of one test is SK-MEL-2 melanoma. The conditions noted are these: 10 µM unless noted.
The test system of the next test is EKVX NSCLC. The conditions noted are these: 10 µM unless noted.
A further test deals with SN12C renal. The settings on record: 10 µM unless noted.
The next test relates to UO-31 renal. The settings on record: 10 µM unless noted.
The subject of another test is A498 renal. The conditions noted are these: 10 µM unless noted.
For a further test, the system named is CCRF-CEM leukemia. The settings on record: 10 µM unless noted.
The subject of a further test is MOLT-4 leukemia. The conditions noted are these: 10 µM unless noted.
The subject of another test is SR leukemia. The conditions noted are these: 10 µM unless noted.
The next test deals with RPMI-8226 leukemia. The settings on record: 10 µM unless noted.
A further test concerns OVCAR-8 ovarian. The conditions noted are these: 10 µM unless noted.
For a further test, the system named is OVCAR-5 ovarian. The settings on record: 10 µM unless noted.
In a further test the test system is OVCAR-4 ovarian. The settings on record: 10 µM unless noted.
The test system of the next test is SK-OV-3 ovarian. The settings on record: 10 µM unless noted.
A further test has as its system IGROV1 ovarian. The settings on record: 10 µM unless noted.
A further test deals with OVCAR-3 ovarian. The conditions noted are these: 10 µM unless noted.
A further test deals with HS 578T breast. The conditions noted are these: 10 µM unless noted.
The next test relates to NCI/ADR-RES ovarian. The settings on record: 10 µM unless noted.
The next test relates to ACHN renal. The conditions noted are these: 10 µM unless noted.
For a further test, the system named is TK-10 renal. The conditions noted are these: 10 µM unless noted.
A further test deals with CAKI-1 renal. The conditions noted are these: 10 µM.

The structures appear in SMILES notation. About 83,000 compounds went through this panel and 20% of them were active in at least one assay; those are over-represented in the sample as a whole.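 Activity criterion: percent growth below 10, measured after cells in 96-well plates were exposed to a single compound concentration for 48 hours.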 Unmarked numbers belong to inactive results. Active and inactive are the calls of the source.

Consider `O=S(c1ccccc1)c1ccc2nnnn2n1` (centres undefined), for which the growth in the test on SK-MEL-2 melanoma was 98.9%; in the test on EKVX NSCLC it was 101%; in the test with SN12C renal, 101%; with UO-31 renal, 73.1%; in the test with A498 renal, 86.6%; in the test on CCRF-CEM leukemia it was 44.9%. In addition, the growth was 83.8% in the test on MOLT-4 leukemia; 85.2% in the test with SR leukemia; 95.7% with RPMI-8226 leukemia; 108% with OVCAR-8 ovarian; 110% with OVCAR-5 ovarian; 111% with OVCAR-4 ovarian. Besides, the growth with SK-OV-3 ovarian was 114%; in the test with IGROV1 ovarian, 75.8%; in the test on OVCAR-3 ovarian it was 83.8%; in the test on HS 578T breast, 97.7%; in the test with NCI/ADR-RES ovarian it was 106%.

As to `CCCOC(=O)c1ccc([N+](=O)[O-])o1`, the growth was 102% in the test with SK-MEL-2 melanoma; 112% in the test with EKVX NSCLC; 103% in the test on SN12C renal; 96.2% with UO-31 renal; 105% with ACHN renal; 97.4% in the test on CCRF-CEM leukemia. Moreover, the growth in the test with RPMI-8226 leukemia is 97.5%; with OVCAR-8 ovarian it was 109%; in the test with OVCAR-5 ovarian it was 99.5%; in the test with OVCAR-4 ovarian it was 95.1%; with SK-OV-3 ovarian it was 113%; in the test with IGROV1 ovarian, 102%. The growth in the test on OVCAR-3 ovarian is 123%; in the test on NCI/ADR-RES ovarian it was 104%.

Regarding `O=c1[nH]ccc2nc(N3CCC(O)CC3)nc(Nc3cccc(C(F)(F)F)c3)c12`, the growth in the test with SK-MEL-2 melanoma is 25.2%; in the test on EKVX NSCLC it was 83%; with SN12C renal, 61.4%; in the test with TK-10 renal, 67.6%; in the test on ACHN renal, 67.6%; with CAKI-1 renal, 38.6%. Moreover, the growth is 93.6% with A498 renal; 13% in the test on CCRF-CEM leukemia; 1.19% (active) in the test on MOLT-4 leukemia; 62.6% in the test on RPMI-8226 leukemia; 45.3% in the test with OVCAR-8 ovarian; 137% in the test with OVCAR-5 ovarian. Moreover, the growth with OVCAR-4 ovarian is 91.4%; in the test with SK-OV-3 ovarian, 32.3%; with IGROV1 ovarian, 71.2%; with OVCAR-3 ovarian it was 68.5%; in the test on HS 578T breast, 80.2%; in the test on NCI/ADR-RES ovarian, 32.9%.

As for `CCCCCCCCCCCCCCCCCCNCc1ccc(Cl)cc1`, the growth is -73.3% (active) in the test on SK-MEL-2 melanoma; -30.2% (active) with EKVX NSCLC; -60.8% (active) with SN12C renal; -78.6% (active) in the test with UO-31 renal; -75.8% (active) with A498 renal; -45.9% (active) in the test on CCRF-CEM leukemia. For the same compound, the growth in the test on MOLT-4 leukemia was -62.1% (active); with SR leukemia it was -30.1% (active); with RPMI-8226 leukemia, -53.9% (active); with OVCAR-8 ovarian, -62.7% (active); with OVCAR-5 ovarian, -59.5% (active); in the test with OVCAR-4 ovarian, -69.1% (active). The growth in the test with SK-OV-3 ovarian is -33.1% (active); in the test on IGROV1 ovarian, -64.6% (active); in the test with OVCAR-3 ovarian it was -87.9% (active); in the test with HS 578T breast, -48.7% (active); with NCI/ADR-RES ovarian it was -64.6% (active).

On to `COc1ccc2c(c1)C(=O)/C(=C/c1cccc(OCC(=O)c3ccccc3)c1)O2`, for which the growth with SK-MEL-2 melanoma was 75.1%; with EKVX NSCLC, 82.1%; in the test on SN12C renal it was 32.9%; with TK-10 renal it was 30.7%; in the test on ACHN renal it was 45.1%; in the test on CAKI-1 renal, -98.1% (active). Besides, the growth is 117% in the test on A498 renal; -39.3% (active) with CCRF-CEM leukemia; -52.4% (active) with MOLT-4 leukemia; -29.9% (active) in the test with OVCAR-8 ovarian; 37.8% with OVCAR-5 ovarian; -55.1% (active) in the test on OVCAR-4 ovarian. Besides, the growth in the test on SK-OV-3 ovarian was 121%; in the test with OVCAR-3 ovarian it was -84.4% (active); in the test on HS 578T breast it was 52%; in the test with NCI/ADR-RES ovarian it was 65.1%.

Turning to `CCOc1ccc(-n2c(-c3cc(OC)c(OC)c(OC)c3)nnc2-c2ccc(OC)cc2N)cc1`, the growth in the test on SK-MEL-2 melanoma was 65.6%; with EKVX NSCLC it was 82.4%; in the test on SN12C renal it was 91.5%; in the test on UO-31 renal it was 57.4%; in the test with A498 renal it was 67.3%; with CCRF-CEM leukemia it was 42.3%. Further, the growth is 36.8% with MOLT-4 leukemia; 19.3% with SR leukemia; 82.6% in the test with RPMI-8226 leukemia; 64.5% with OVCAR-8 ovarian; 95.5% with OVCAR-5 ovarian; 74.7% in the test with OVCAR-4 ovarian. For the same compound, the growth in the test on SK-OV-3 ovarian was 75.2%; in the test with IGROV1 ovarian, 57.2%; in the test with OVCAR-3 ovarian, 53.6%; with HS 578T breast, 77.7%; with NCI/ADR-RES ovarian it was 77.1%.

As for `COc1ccc(-c2coc3c(CO)c(O)ccc3c2=O)cc1`, the growth in the test on SK-MEL-2 melanoma is 19.2%; with EKVX NSCLC it was 72.1%; with SN12C renal, 10.1%; with TK-10 renal, 75.2%; with ACHN renal, 20.8%; in the test on A498 renal it was 68.6%. The growth with CCRF-CEM leukemia was 45.2%; with MOLT-4 leukemia, 91.3%; in the test on SR leukemia, 25.5%; in the test with RPMI-8226 leukemia, 36.6%; in the test with OVCAR-8 ovarian, 73.6%; with OVCAR-5 ovarian, 102%. For the same compound, the growth was 75.6% in the test with OVCAR-4 ovarian; 84.7% in the test with SK-OV-3 ovarian; 61.2% with IGROV1 ovarian; 9.94% (active) in the test with OVCAR-3 ovarian; 57.2% in the test with HS 578T breast.

Consider `CCN(CC)CCNC(=O)c1c(C)[nH]c(/C=C2\C(=O)Nc3cc(NC(=O)NC(=O)c4ccc(OC)cc4F)ccc32)c1C`, for which the growth with SK-MEL-2 melanoma was 128%; in the test with EKVX NSCLC, 114%; in the test with SN12C renal it was 97.3%; in the test with UO-31 renal, 96.2%; with ACHN renal it was 38.2%; with CCRF-CEM leukemia, 42.4%. Besides, the growth with MOLT-4 leukemia was 38.2%; in the test with SR leukemia, 10.6%; in the test on RPMI-8226 leukemia it was 75.7%; with OVCAR-8 ovarian, 34%; in the test with OVCAR-5 ovarian it was 120%; with OVCAR-4 ovarian, 111%. Further, the growth with SK-OV-3 ovarian was 129%; in the test on IGROV1 ovarian, 98.5%; in the test with OVCAR-3 ovarian, 111%; in the test on HS 578T breast, 84.4%; in the test with NCI/ADR-RES ovarian it was 88.3%.

For `COc1ccc(Cl)cc1NC(=O)c1cc2c([nH]1)-c1nc(NC(=O)C(C)C)sc1CC2`, the growth in the test with SK-MEL-2 melanoma is 84.6%; in the test with EKVX NSCLC, 82.1%; in the test with SN12C renal, 99.2%; in the test with UO-31 renal, 51.9%; in the test on A498 renal it was 112%; in the test on CCRF-CEM leukemia, 93.4%. The growth in the test with MOLT-4 leukemia is 86%; with SR leukemia, 77.9%; in the test with RPMI-8226 leukemia, 93.7%; in the test on OVCAR-8 ovarian, 107%; in the test with OVCAR-5 ovarian, 128%; in the test with OVCAR-4 ovarian it was 109%. Also, the growth with SK-OV-3 ovarian is 78.1%; in the test with IGROV1 ovarian, 77.1%; in the test with OVCAR-3 ovarian it was 103%; with HS 578T breast it was 93.4%.
